PubChem BioAssay (NCATS)
Inconclusive results are not listed. The source made the active and inactive calls. Unless noted, calls come from the whole dose curve; as a rule, active = well fitted curve in the direction sought with a large enough effect; inconclusive = small, poorly fitted or top-dose-only effect, or another doubt; inactive = no such curve, though single readings can be large; an effect the other way counts as inactive or inconclusive.

Key:
[1] = AP1 Signaling Pathway (AID 357; active = well fitted curve in either direction with a large enough effect, not every such curve was filed as active;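 note: ME-180 reporter cells stimulated with EGF at its EC50 level; % is set by controls: 0 for no effect and ±100 for the full control effect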); settings: ME-180 (cervical carcinoma) AP-1-bla reporter, EGF-induced, beta-lactamase ratio, 5 h; at 17.2 µM (top of the series) unless noted
Summary of the method: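 Cells are seeded overnight, exposed to compound titrations and an EC50 level of EGF for 5 hours at 37 °C, then loaded with CCF4 dye for 2.5 hours. Beta-lactamase activity under the AP-1 element is read as a blue/green ratio.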

[2] = NFAT Signaling Pathway (AID 444; active = well fitted curve in either direction with a large enough effect, not every such curve was filed as active;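 note: carbachol stimulus at about its EC50 of 1 µM final; % is set by controls: 0 for no effect and ±100 for the full control effect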); settings: Jurkat NFAT-bla M1, carbachol, beta-lactamase ratio, 5 h; at 17.2 µM (top of the series) unless noted
Summary of the method: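 Jurkat cells with NFAT-driven β-lactamase reporter and co-expressed M1 receptor, stimulated with carbachol (final 1 uM, ~EC50), compound titration, 5 h at 37 °C. CCF4 loaded 1 h at RT; 460/530 nm ratio gave %activity and AC50.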

[3] = Stat Signaling Pathway (AID 446; active = well fitted curve in either direction with a large enough effect, not every such curve was filed as active;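 note: ME-180 cervical cancer cells given 40 pM IL-6 alongside compound; SIE-controlled beta-lactamase reporter measured as 460/530 nm FRET emission ratio; % is set by controls: 0 for no effect and ±100 for the full control effect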)
Summary of the method: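 Normalization used AC90 stimulation (300 pM IL-6) and AC90 inhibition (125 nM pan-JAK inhibitor at 40 pM IL-6). The underlying signal is SIE-driven beta-lactamase in ME-180 cells after 5 h IL-6 exposure with compound.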

[4] = molecular target: Glucocorticoid receptor (Homo sapiens) (UniProt P04150); assay: GR-GFP Redistribution (AID 450;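 active = compounds whose dose series gives a full or clear partial fitted curve of increased nuclear translocation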; note: potency is the fitted concentration of half-maximal effect); settings: U2OS GR-GFP nuclear translocation, laser cytometry, 2 h
[5] = molecular target: Glucocorticoid receptor (Homo sapiens) (UniProt P04150); assay: GR-EFC Redistribution (AID 451; calls by dose curve; note: potency is the fitted concentration of half-maximal effect); settings: CHO-K1 GR-EFC translocation, beta-gal luminescence, 2 h
Summary of the method: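 CHO-K1 cells expressing nuclear EA and GR-ED fragments of b-gal; compounds titrated up to 46 uM final, 2 h at 37 C. GR nuclear translocation read as complemented b-gal luminescence after 1 h RT detection.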

[6] = molecular target: 3',5'-cyclic-AMP phosphodiesterase 4B (Homo sapiens) (UniProt Q07343); assay: qHTS Assay for Inhibitors of PDE-IV (AID 607; active = well fitted activation curve with a large enough effect in the main read-out, with a control signal flat, not every such curve was filed as active; note: % of control where 0% means no effect)
Summary of the method: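 HEK293 ACTOne cells with CNG channel (1000/well), endogenous PDE4; membrane potential dye, compounds up to 22.9 uM final. Fluorescence Ex 535/Em 590; RO 20-1724 (100 uM final) as reference.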

[7] = molecular target: ATP-dependent 6-phosphofructokinase (Trypanosoma brucei brucei) (UniProt O15648); assay: qHTS Assay to Find Inhibitors of T. brucei phosphofructokinase: hit validation (AID 492961);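 note: luminescence reports ADP formed as PFK phosphorylates fructose-6-phosphate with ATP; % is set by controls: 0 for no effect and ±100 for the full control effect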
Summary of the method: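 Compounds titrated; %activity normalized to 0x and 1x enzyme controls, curve-fitted. Readout: ADP-Glo luminescence after 45 min room-temperature reaction of 1.25 nM PFK, 0.1 mM ATP, 0.5 mM F6P, pH 8.0.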

[8] = molecular target: Ubiquitin carboxyl-terminal hydrolase 1 (Homo sapiens) (UniProt O94782); assay: Inhibitors of USP1/UAF1: Pilot qHTS (AID 504865);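 note: rhodamine fluorescence freed from ubiquitin-rhodamine substrate followed over time; top concentration of the series differs between compounds; % is set by controls: 0 for no effect and ±100 for the full control effect; nearly all actives have a fitted effect of over 35% in size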
Summary of the method: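 Kinetic fluorescence assay: 1nM USP1/UAF1, 15 min compound preincubation, then 150nM Ub-Rho; 480/540 nm.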

[9] = S16 Schwann cell viability assay (CellTiter-Glo assay) (AID 624031);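 note: cellular ATP luminescence as a viability measure; plate controls were DMSO-treated cells for no effect and cell-free wells for full effect; nearly all actives have a fitted effect of over 70% in size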
Summary of the method: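 Native S16 Schwann cells (rat), serum-containing medium, overnight attachment then 24 h drug exposure at 37 °C/5% CO2. CellTiter-Glo ATP signal; normalized to cell-free and vehicle wells.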

[10] = S16 Schwann cell PMP22 intronic element beta-lactamase assay (AID 624044; calls by dose curve;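 note: 0% = DMSO and -100% = potassium clavulanate positive control; nearly all actives have a fitted effect of over 15% in size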); settings: S16 rat Schwann cells, PMP22 element beta-lactamase FRET, 24 h; ratio activity, negative = inhibition: at 38.3 µM (top of the series)
Summary of the method: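 Beta-lactamase reporter under a PMP22 intronic regulatory element in stable S16 rat Schwann cells; 24 h compound exposure. 460 nm blue signal normalized between DMSO (0%) and potassium clavulanate, with 535 nm FRET tracking viability; curves classed by r2 and response.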

[11] = qHTS profiling for inhibitors of Plasmodium falciparum proliferation (AID 504749); note: nearly all actives have a fitted effect of over 60% in size; note: potency is the fitted concentration of half-maximal effect;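 for activity, negative = inhibition: 0% = DMSO vehicle and full inhibition = artemisinin control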; settings: P. falciparum in erythrocytes, SYBR Green DNA, 72 h, at 12.8 µM (top of the series)
Summary of the method: (§1)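 Each compound contacts P. falciparum-infected red blood cells for 72 h at 37 C; lysis buffer (Tris, EDTA, saponin, Triton X, SYBR Green I) is added and fluorescence measured next morning; values normalized to controls.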

[12] = system: 3D7; assay: as above; settings: P. falciparum in erythrocytes, SYBR Green DNA, 72 h; series mostly up to 28.7 µM
Summary of the method: as §1

[13] = system: AA1029; assay: as above; settings: P. falciparum in erythrocytes, SYBR Green DNA, 72 h; series mostly up to 28.7 µM
Summary of the method: as §1

[14] = system: AS120; assay: as above; settings: P. falciparum in erythrocytes, SYBR Green DNA, 72 h; series mostly up to 28.7 µM
Summary of the method: as §1

[15] = system: ATS189; assay: as above; settings: P. falciparum in erythrocytes, SYBR Green DNA, 72 h; series mostly up to 28.7 µM
Summary of the method: as §1

[16] = system: C2A; assay: as above; settings: P. falciparum in erythrocytes, SYBR Green DNA, 72 h; series mostly up to 28.7 µM
Summary of the method: as §1

[17] = system: CP185; assay: as above; settings: P. falciparum in erythrocytes, SYBR Green DNA, 72 h; series mostly up to 28.7 µM
Summary of the method: as §1

[18] = system: CP191; assay: as above; settings: P. falciparum in erythrocytes, SYBR Green DNA, 72 h; series mostly up to 28.7 µM
Summary of the method: as §1

[19] = system: CP194; assay: as above; settings: P. falciparum in erythrocytes, SYBR Green DNA, 72 h; series mostly up to 28.7 µM
Summary of the method: as §1

[20] = system: CP201; assay: as above; settings: P. falciparum in erythrocytes, SYBR Green DNA, 72 h; series mostly up to 28.7 µM
Summary of the method: as §1

[21] = system: CP203; assay: as above; settings: P. falciparum in erythrocytes, SYBR Green DNA, 72 h; series mostly up to 28.7 µM
Summary of the method: as §1

[22] = system: CP211; assay: as above; settings: P. falciparum in erythrocytes, SYBR Green DNA, 72 h; series mostly up to 28.7 µM
Summary of the method: as §1

[23] = system: CP215; assay: as above; settings: P. falciparum in erythrocytes, SYBR Green DNA, 72 h; series mostly up to 28.7 µM
Summary of the method: as §1

[24] = system: CP217; assay: as above; settings: P. falciparum in erythrocytes, SYBR Green DNA, 72 h; series mostly up to 28.7 µM
Summary of the method: as §1

[25] = system: CP238; assay: as above; settings: P. falciparum in erythrocytes, SYBR Green DNA, 72 h; series mostly up to 28.7 µM
Summary of the method: as §1

[26] = system: CP247; assay: as above; settings: P. falciparum in erythrocytes, SYBR Green DNA, 72 h; series mostly up to 28.7 µM
Summary of the method: as §1

[27] = system: CP250; assay: as above; settings: P. falciparum in erythrocytes, SYBR Green DNA, 72 h; series mostly up to 28.7 µM
Summary of the method: as §1

[28] = system: CP252; assay: as above; settings: P. falciparum in erythrocytes, SYBR Green DNA, 72 h; series mostly up to 28.7 µM
Summary of the method: as §1

[29] = system: CP256; assay: as above; settings: P. falciparum in erythrocytes, SYBR Green DNA, 72 h; series mostly up to 28.7 µM
Summary of the method: as §1

[30] = system: CP262; assay: as above; settings: P. falciparum in erythrocytes, SYBR Green DNA, 72 h; series mostly up to 28.7 µM
Summary of the method: as §1

[31] = system: CP265; assay: as above; settings: P. falciparum in erythrocytes, SYBR Green DNA, 72 h; series mostly up to 28.7 µM
Summary of the method: as §1

[32] = system: CP266; assay: as above; settings: P. falciparum in erythrocytes, SYBR Green DNA, 72 h; series mostly up to 28.7 µM
Summary of the method: as §1

[33] = system: CP268; assay: as above; settings: P. falciparum in erythrocytes, SYBR Green DNA, 72 h; series mostly up to 28.7 µM
Summary of the method: as §1

[34] = system: CP269; assay: as above; settings: P. falciparum in erythrocytes, SYBR Green DNA, 72 h; series mostly up to 28.7 µM
Summary of the method: as §1

[35] = system: CP297; assay: as above; settings: P. falciparum in erythrocytes, SYBR Green DNA, 72 h; series mostly up to 28.7 µM
Summary of the method: as §1

[36] = system: CP305; assay: as above; settings: P. falciparum in erythrocytes, SYBR Green DNA, 72 h; series mostly up to 28.7 µM
Summary of the method: as §1

[37] = system: CP315; assay: as above; settings: P. falciparum in erythrocytes, SYBR Green DNA, 72 h; series mostly up to 28.7 µM
Summary of the method: as §1

[38] = system: CP325; assay: as above; settings: P. falciparum in erythrocytes, SYBR Green DNA, 72 h; series mostly up to 28.7 µM
Summary of the method: as §1

[39] = system: CP329; assay: as above; settings: P. falciparum in erythrocytes, SYBR Green DNA, 72 h; series mostly up to 28.7 µM
Summary of the method: as §1

[40] = system: DIV17; assay: as above; settings: P. falciparum in erythrocytes, SYBR Green DNA, 72 h; series mostly up to 28.7 µM
Summary of the method: as §1

[41] = system: DIV30; assay: as above; settings: P. falciparum in erythrocytes, SYBR Green DNA, 72 h; series mostly up to 28.7 µM
Summary of the method: as §1

[42] = system: Dd2; assay: as above; settings: P. falciparum in erythrocytes, SYBR Green DNA, 72 h; series mostly up to 28.7 µM
Summary of the method: as §1

[43] = system: ECU; assay: as above; settings: P. falciparum in erythrocytes, SYBR Green DNA, 72 h; series mostly up to 28.7 µM
Summary of the method: as §1

[44] = system: FAB9; assay: as above; settings: P. falciparum in erythrocytes, SYBR Green DNA, 72 h; series mostly up to 28.7 µM
Summary of the method: as §1

[45] = system: JCK; assay: as above; settings: P. falciparum in erythrocytes, SYBR Green DNA, 72 h; series mostly up to 28.7 µM
Summary of the method: as §1

[46] = system: N140; assay: as above; settings: P. falciparum in erythrocytes, SYBR Green DNA, 72 h; series mostly up to 28.7 µM
Summary of the method: as §1

[47] = system: P94_40; assay: as above; settings: P. falciparum in erythrocytes, SYBR Green DNA, 72 h; series mostly up to 28.7 µM
Summary of the method: as §1

[48] = system: PC15; assay: as above; settings: P. falciparum in erythrocytes, SYBR Green DNA, 72 h; series mostly up to 28.7 µM
Summary of the method: as §1

[49] = system: PC26; assay: as above; settings: P. falciparum in erythrocytes, SYBR Green DNA, 72 h; series mostly up to 28.7 µM
Summary of the method: as §1

[50] = system: PC49; assay: as above; settings: P. falciparum in erythrocytes, SYBR Green DNA, 72 h; series mostly up to 28.7 µM
Summary of the method: as §1

[51] = system: SC27B; assay: as above; settings: P. falciparum in erythrocytes, SYBR Green DNA, 72 h; series mostly up to 28.7 µM
Summary of the method: as §1

[52] = system: TAB113; assay: as above; settings: P. falciparum in erythrocytes, SYBR Green DNA, 72 h; series mostly up to 28.7 µM
Summary of the method: as §1

Glucocorticoid receptor (Homo sapiens), sequence (P04150 whole entry, looked up, the tested form may be a part): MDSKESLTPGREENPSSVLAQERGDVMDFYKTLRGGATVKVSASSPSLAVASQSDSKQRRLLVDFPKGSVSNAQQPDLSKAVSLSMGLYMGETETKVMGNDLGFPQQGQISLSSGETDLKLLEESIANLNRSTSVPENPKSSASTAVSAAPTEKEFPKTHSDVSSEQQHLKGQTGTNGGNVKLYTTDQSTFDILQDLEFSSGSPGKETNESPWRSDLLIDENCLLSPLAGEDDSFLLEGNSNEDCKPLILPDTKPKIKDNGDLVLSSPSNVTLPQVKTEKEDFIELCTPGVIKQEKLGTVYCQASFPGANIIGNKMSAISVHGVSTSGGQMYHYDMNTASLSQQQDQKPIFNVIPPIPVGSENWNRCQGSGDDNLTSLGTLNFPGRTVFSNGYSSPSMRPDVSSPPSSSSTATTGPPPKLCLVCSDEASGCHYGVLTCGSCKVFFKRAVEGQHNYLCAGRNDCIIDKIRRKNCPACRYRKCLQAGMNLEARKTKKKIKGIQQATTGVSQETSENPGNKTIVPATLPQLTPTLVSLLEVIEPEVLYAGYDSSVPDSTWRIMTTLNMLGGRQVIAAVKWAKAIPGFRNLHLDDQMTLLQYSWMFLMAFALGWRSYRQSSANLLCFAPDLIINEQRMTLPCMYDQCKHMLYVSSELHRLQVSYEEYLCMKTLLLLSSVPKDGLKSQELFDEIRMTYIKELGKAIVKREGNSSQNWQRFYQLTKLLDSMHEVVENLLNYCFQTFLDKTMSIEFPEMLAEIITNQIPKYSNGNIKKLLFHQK
Ubiquitin carboxyl-terminal hydrolase 1 (Homo sapiens), sequence (O94782 whole entry, looked up): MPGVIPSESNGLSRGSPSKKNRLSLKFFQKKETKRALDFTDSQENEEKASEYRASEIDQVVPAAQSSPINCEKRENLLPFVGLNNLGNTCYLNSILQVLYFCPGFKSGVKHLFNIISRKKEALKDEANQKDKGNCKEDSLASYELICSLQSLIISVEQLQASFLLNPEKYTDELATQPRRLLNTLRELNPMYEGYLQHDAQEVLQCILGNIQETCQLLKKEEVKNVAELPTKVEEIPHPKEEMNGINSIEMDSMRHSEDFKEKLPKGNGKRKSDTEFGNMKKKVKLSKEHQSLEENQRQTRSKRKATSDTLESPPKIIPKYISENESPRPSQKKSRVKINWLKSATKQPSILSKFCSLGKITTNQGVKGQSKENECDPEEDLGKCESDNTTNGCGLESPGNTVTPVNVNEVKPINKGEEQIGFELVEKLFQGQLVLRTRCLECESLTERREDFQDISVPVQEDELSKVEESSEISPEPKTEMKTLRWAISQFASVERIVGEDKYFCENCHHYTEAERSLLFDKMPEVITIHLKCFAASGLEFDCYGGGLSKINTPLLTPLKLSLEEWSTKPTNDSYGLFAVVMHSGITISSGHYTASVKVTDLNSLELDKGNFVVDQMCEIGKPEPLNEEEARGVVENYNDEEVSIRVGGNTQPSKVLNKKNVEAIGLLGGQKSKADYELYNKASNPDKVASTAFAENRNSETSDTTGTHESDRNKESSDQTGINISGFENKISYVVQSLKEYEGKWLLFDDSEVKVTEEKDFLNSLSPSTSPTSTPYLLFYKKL
ATP-dependent 6-phosphofructokinase (Trypanosoma brucei brucei), sequence (O15648 whole entry, looked up): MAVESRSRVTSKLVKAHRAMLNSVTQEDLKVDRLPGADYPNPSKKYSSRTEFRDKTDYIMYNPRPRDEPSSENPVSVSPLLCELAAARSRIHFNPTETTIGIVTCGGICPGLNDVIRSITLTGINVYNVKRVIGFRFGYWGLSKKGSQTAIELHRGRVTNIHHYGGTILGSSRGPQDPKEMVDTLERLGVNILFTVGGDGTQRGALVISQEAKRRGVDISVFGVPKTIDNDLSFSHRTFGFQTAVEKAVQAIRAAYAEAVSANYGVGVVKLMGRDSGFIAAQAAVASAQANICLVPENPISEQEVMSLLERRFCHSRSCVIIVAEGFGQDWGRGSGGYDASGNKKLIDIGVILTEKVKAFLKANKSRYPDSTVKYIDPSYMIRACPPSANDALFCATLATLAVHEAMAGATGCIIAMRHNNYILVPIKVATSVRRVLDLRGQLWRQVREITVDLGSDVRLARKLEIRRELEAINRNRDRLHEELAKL
3',5'-cyclic-AMP phosphodiesterase 4B (Homo sapiens), sequence (Q07343 whole entry, looked up): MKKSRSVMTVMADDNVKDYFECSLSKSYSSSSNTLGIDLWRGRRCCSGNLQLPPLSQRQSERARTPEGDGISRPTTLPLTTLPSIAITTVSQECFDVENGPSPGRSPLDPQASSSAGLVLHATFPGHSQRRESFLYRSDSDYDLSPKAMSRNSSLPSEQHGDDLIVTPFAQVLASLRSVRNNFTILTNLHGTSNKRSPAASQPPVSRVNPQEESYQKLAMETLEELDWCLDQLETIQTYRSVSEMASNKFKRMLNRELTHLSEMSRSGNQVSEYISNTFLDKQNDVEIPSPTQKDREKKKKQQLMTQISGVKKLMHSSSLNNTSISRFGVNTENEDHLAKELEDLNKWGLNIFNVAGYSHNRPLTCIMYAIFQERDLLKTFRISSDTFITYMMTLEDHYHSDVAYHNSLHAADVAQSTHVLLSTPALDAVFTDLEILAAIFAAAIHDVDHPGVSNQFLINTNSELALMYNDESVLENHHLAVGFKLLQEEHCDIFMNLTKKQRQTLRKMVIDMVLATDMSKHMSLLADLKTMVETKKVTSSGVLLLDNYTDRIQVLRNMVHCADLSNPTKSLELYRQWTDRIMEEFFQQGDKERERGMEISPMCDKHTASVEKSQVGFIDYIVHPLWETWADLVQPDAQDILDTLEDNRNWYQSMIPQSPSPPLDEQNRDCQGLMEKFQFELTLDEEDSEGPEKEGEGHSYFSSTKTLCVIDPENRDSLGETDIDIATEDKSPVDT

CN(C)[C@H]1C(=O)C(C(N)=O)=C(O)[C@]2(O)C(=O)C3=C(O)c4c(O)cccc4[C@@](C)(O)[C@H]3C[C@@H]12
active: Potency [42] 1.78 µM
inactive: activity change, negative = inhibition [1] 11.4% | activity change, negative = inhibition [2] -2.46% | outcome [3] | Potency [4] > 20.6 µM | Potency [5] > 20.6 µM | outcome [6] | outcome [7] | Potency [8] | Potency [9] | Potency [10] | activity, negative = inhibition ([11]; parasite line A) -27.8% | activity, negative = inhibition ([11]; parasite line B) -27.1% | Potency [12] | Potency [13] | Potency [14] | Potency [15] | Potency [16] | Potency [17] | Potency [18] | Potency [19] | Potency [20] | Potency [21] | Potency [22] | Potency [23] | Potency [24] | Potency [25] | Potency [26] | Potency [27] | Potency [28] | Potency [29] | Potency [30] | Potency [31] | Potency [32] | Potency [33] | Potency [34] | Potency [35] | Potency [36] | Potency [37] | Potency [38] | Potency [39] | Potency [40] | Potency [41] | Potency [43] | Potency [44] | Potency [45] | Potency [46] | Potency [47] | Potency [48] | Potency [49] | Potency [50] | Potency [51] | Potency [52]
